Experimental data from PubChem BioAssay (Tox21).
Results filed as inconclusive are left out. The source made the active and inactive calls. Unless noted, the call rests on the fitted dose curve; in most records, active means well fitted curve in the direction sought with a large enough effect in the repeat runs; inconclusive means weak or mixed curves; inactive means no such curve, though single readings can be large; an effect the other way counts as inactive or inconclusive.

Columns and labels:
[1] = qHTS RealTime-Glo MT Cell Viability Assay in HEK293 cells - 0 hour (AID 1224880); further: top concentration of the series differs between compounds; nearly all actives have a fitted effect of over 45% in size
Summary of the method: (§1)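 Luminescence readout at each listed time point; HEK293, 600 cells/well, RealTime-Glo MT reagent added with cells; compounds pinned (23 nL in DMSO) after 5 h at 37 C; continuous culture at 37 C.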

[2] = A CellTox Green Cytotoxicity Assay to monitor cytotoxicity in HEK293 cells - 32 hour (AID 1224881); further: nearly all actives have a fitted effect of over 40% in size
Summary of the method: (§2)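 Read-out: fluorescence of a cell-impermeant cyanine dye staining DNA of dead cells, proportional to cytotoxicity. HEK293, 600 cells/well with reagent, compound (23 nL DMSO) added after 5 h; reads at 0, 8, 16, 24, 32, 40 h.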

[3] = A CellTox Green Cytotoxicity Assay to monitor cytotoxicity in HepG2 cells - 0 hour (AID 1224882); further: nearly all actives have a fitted effect of over 35% in size
Summary of the method: (§3)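 HepG2, 600 cells/well premixed w/ CellTox Green; 5 h settle, 37 C/5% CO2; pintool cpd add (DMSO); 37 C, 40 h; fluorescence read at 0, 8, 16, 24, 32, 40 h.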

[4] = A CellTox Green Cytotoxicity Assay to monitor cytotoxicity in HepG2 cells - 32 hour (AID 1224883); further: nearly all actives have a fitted effect of over 50% in size
Summary of the method: as §3

[5] = A CellTox Green Cytotoxicity Assay to monitor cytotoxicity in HEK293 cells - 8 hour (AID 1224884); further: nearly all actives have a fitted effect of over 35% in size
Summary of the method: as §2

[6] = qHTS RealTime-Glo MT Cell Viability Assay in HepG2 cells - 16 hour (AID 1224885); further: nearly all actives have a fitted effect of over 50% in size
Summary of the method: (§4)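 Viability was tracked continuously by NanoLuc luminescence from prosubstrate reduced by living HepG2 cells, at successive time points over 40 h of compound exposure. Cells with reagent were preincubated 5 h at 37 °C before compound addition.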

[7] = qHTS RealTime-Glo MT Cell Viability Assay in HEK293 cells - 24 hour (AID 1224886); further: top concentration of the series differs between compounds; nearly all actives have a fitted effect of over 50% in size
Summary of the method: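 Viability tracked continuously by luminescence as live cells reduce a prosubstrate for NanoLuc; HEK293 cells preincubated 5 h, compound-treated at 37 C, and read at 0, 8, 16, 24, 32 and 40 h.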

[8] = A CellTox Green Cytotoxicity Assay to monitor cytotoxicity in HepG2 cells - 8 hour (AID 1224890); further: nearly all actives have a fitted effect of over 45% in size
Summary of the method: as §3

[9] = qHTS assay to identify small molecule antagonists of the estrogen receptor alpha (ER-alpha) signaling pathway using the BG1 cell line in the presence of 0.1 nM 17-beta-estradiol - cell viability counter screen (AID 1259241); further: nearly all actives have a fitted effect of over 40% in size
Summary of the method: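 VM7Luc4E2 cells (endogenous full-length ER-alpha, 4xERE-luciferase), cultured 5 days in charcoal-stripped serum, exposed to compounds with 0.1 nM 17beta-estradiol (final) for 22 hr at 37C. Viability read in same wells as live-cell protease fluorescence after 30 min.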

[10] = qHTS assay to identify small molecule antagonists of the androgen receptor (AR) signaling pathway using the MDA cell line in the presence of 0.5 nM R1881 - cell viability counter screen (AID 1259242); further: nearly all actives have a fitted effect of over 45% in size
Summary of the method: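 Live-cell protease fluorescence, CellTiter-Fluor, 30 min at 37C. Cells: MDA-kb2, 3,000/well, preincubated 5 hr. Compounds plus 0.5 nM R1881 final, 16 hr, 37C, 0% CO2.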

[11] = qHTS assay to identify small molecule HDAC inhibitors (AID 1259364);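 further: wild-type HCT-116 cells with endogenous class I/II HDAC activity; top concentration of the series differs between compounds; nearly all actives have a fitted effect of over 45% in size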
Summary of the method: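 HCT-116 (wild type), 1,500 cells/well, overnight; compound 2 hr 37C 5% CO2; HDAC-Glo I/II reagent 30 min RT; luminescence readout.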

[12] = qHTS assay to identify small molecule HDAC inhibitors - cell viability counter screen (AID 1259365); further: series mostly up to about 92 µM; nearly all actives have a fitted effect of over 50% in size
Summary of the method: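 Wild-type HCT-116 cells, 1,500/well, cultured overnight, then compound-treated 2 h at 37 C. Viability measured as ATP luminescence with CellTiter-Glo after 30 min at room temperature.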

[13] = qHTS assay to identify small molecule agonists of the sonic hedgehog signaling (Shh) pathway - cell viability counter screen (AID 1259366); further: nearly all actives have a fitted effect of over 50% in size
Summary of the method: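 NIH/3T3-derived Gli1-Luc reporter cells, 2,000 per well, received compound after 4 h and were treated about 23 h at 37C. Viability measured in the same wells by CellTiter-Fluor fluorescence after 1 h.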

[14] = qHTS assay to identify small molecule antagonists of the sonic hedgehog signaling (Shh) pathway - cell viability counter screen (AID 1259367); further: nearly all actives have a fitted effect of over 55% in size
Summary of the method: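 Conditioned medium drove Shh signaling in 3T3 Gli1-Luc cells exposed to compounds at 37C and 5% CO2. Viability was determined from CellTiter-Fluor fluorescence, with reagent incubated 1 hr after 23 hr of treatment.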

[15] = qHTS RealTime-Glo MT Cell Viability Assay in HEK293 cells - 8 hour (AID 1224887)
Summary of the method: as §1

[16] = A CellTox Green Cytotoxicity Assay to monitor cytotoxicity in HEK293 cells - 16 hour (AID 1224888); further: nearly all actives have a fitted effect of over 35% in size
Summary of the method: as §2

[17] = qHTS RealTime-Glo MT Cell Viability Assay in HepG2 cells - 0 hour (AID 1224889); further: nearly all actives have a fitted effect of over 50% in size
Summary of the method: as §4

[18] = biological target: Estrogen receptor (Homo sapiens) (UniProt P03372); experiment: qHTS assay to identify small molecule antagonists of the estrogen receptor alpha (ER-alpha) signaling pathway using the BG1 cell line in the presence of 0.1 nM 17-beta-estradiol (AID 1259244); further: nearly all actives have a fitted effect of over 50% in size
Chain of Estrogen receptor (Homo sapiens) (P03372 whole entry, looked up): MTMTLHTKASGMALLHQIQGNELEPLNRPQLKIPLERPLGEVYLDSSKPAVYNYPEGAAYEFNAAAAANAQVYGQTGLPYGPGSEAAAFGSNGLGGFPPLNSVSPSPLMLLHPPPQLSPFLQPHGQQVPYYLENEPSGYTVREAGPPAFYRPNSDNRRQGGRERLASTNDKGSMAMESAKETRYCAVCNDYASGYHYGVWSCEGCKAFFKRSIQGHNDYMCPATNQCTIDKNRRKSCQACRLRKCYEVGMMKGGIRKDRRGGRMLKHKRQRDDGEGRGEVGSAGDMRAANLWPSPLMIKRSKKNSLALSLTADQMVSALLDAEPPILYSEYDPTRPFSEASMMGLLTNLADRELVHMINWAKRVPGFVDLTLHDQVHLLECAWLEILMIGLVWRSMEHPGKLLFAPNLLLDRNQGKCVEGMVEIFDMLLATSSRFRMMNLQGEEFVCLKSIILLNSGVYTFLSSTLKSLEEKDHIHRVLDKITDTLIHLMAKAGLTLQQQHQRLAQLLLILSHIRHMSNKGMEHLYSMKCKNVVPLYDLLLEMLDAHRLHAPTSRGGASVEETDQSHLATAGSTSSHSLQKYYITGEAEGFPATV
Summary of the method: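 Luminescence after ONE-Glo (30 min, room temperature) measured ERE-luciferase activity in VM7Luc4E2 cells treated 22 h with compound and 0.1 nM final 17beta-estradiol as stimulator.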

[19] = qHTS assay to identify small molecule phospholipidosis (PLD) inducers (AID 1259344; active means well fitted curve in the direction sought with a large enough effect; an effect the other way counts as inactive or inconclusive)
Summary of the method: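 After 4 h attachment on collagen I, HepG2 cells were dosed with compound alongside LipidTOX Red, kept 24 h at 37 C, fixed, and imaged for lamellar phospholipid pits.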

[20] = biological target: Androgen receptor (Homo sapiens) (UniProt P10275); experiment: qHTS assay to identify small molecule antagonists of the androgen receptor (AR) signaling pathway using the MDA cell line in the presence of 0.5 nM R1881 (AID 1259243); further: nearly all actives have a fitted effect of over 50% in size
Chain of Androgen receptor (Homo sapiens) (P10275 whole entry, looked up): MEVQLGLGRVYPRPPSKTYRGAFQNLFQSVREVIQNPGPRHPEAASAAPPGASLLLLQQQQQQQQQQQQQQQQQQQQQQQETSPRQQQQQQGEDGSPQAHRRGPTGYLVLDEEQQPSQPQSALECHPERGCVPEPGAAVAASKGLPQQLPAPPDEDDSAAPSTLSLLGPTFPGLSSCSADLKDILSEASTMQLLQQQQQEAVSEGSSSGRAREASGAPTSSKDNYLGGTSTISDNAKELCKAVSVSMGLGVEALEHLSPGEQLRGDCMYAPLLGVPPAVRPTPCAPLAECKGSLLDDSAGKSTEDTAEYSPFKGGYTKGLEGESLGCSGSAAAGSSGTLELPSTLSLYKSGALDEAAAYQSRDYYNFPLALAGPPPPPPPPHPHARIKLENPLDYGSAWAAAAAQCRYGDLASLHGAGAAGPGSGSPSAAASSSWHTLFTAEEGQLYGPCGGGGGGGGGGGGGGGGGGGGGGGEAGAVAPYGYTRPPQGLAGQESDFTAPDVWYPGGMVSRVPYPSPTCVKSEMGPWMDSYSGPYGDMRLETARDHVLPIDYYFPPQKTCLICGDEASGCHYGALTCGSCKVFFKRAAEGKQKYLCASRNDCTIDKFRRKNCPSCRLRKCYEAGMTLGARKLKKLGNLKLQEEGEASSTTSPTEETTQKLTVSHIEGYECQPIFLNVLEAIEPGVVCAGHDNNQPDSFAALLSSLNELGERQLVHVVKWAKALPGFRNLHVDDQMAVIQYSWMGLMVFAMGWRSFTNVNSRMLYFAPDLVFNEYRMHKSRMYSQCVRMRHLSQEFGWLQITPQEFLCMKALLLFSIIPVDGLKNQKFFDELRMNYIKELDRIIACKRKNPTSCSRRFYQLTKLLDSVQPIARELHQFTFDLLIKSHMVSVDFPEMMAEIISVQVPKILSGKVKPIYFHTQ
Summary of the method: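 MDA-kb2, MMTV-luc (AR/GR elements); 3,000 cells/well; cpd + 0.5 nM R1881 final; 16 hr 37C, 0% CO2; ONE-Glo 30 min RT; luminescence.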

Measured: Potency

NC(=O)c1cn(Cc2c(F)cccc2F)nn1
not listed: [15] | [16] | [17] | [18] | [19] | [20]
inactive: all other assays above

c1ccc([C@H]2CN3CCSC3=N2)cc1
not listed: [7] | [20]
inactive: all other assays above

O=C(O)COc1nn(Cc2ccccc2)c2ccccc12
not listed: [7] | [19]
inactive: all other assays above

CC(C)(C)NCCNC(C)(C)C
not listed: [7] | [19] | [20]
inactive: all other assays above

COC(=O)CCSCCC(=O)OC
not listed: [15] | [16] | [17] | [18] | [19] | [20]
inactive: all other assays above

CCN1CCC[C@H]1CNC(=O)c1c(O)c(Cl)cc(Cl)c1OC
not listed: [15] | [17] | [19] | [20]
inactive: all other assays above

CC(C)CNCC(C)C
not listed: [16] | [18] | [19] | [20]
inactive: all other assays above

O=C[C@H](O)[C@@H](O)[C@H](O)[C@H](O)CO
not listed: [15] | [19] | [20]
inactive: all other assays above

CN1N=C(C(N)=O)CCC1=O
not listed: [7] | [19]
inactive: all other assays above
